The values below come from PubChem BioAssay (EPA / NIEHS).

The source made the active and inactive calls. Rule for the calls: active = hit-call score of the fitted dose curve at least 0.9, where 1 is the maximum; inactive = score below 0.9.

A short description of the test: BSK_4H_SRB: Viability Assessment in the BioMAP Diversity Plus: 4H Assay (AID 2283027).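 For AC50: curves fitted both ways versus DMSO so AC50 may be loss or gain.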 To be noted: primary human endothelial cells (HUVEC). Here is the method: BSK_4H is a cell-based, multiplexed-readout assay that uses umbilical vein endothelium, a human vascular primary cell, with measurements taken at 24 hours after chemical dosing in a 96-well plate.BSK_4H_SRB is an assay component measured in the BSK_4H assay. It measures […] related to cell death using Sulforhodamine staining technology.Data from the assay component BSK_4H_SRB was analyzed into 1 assay endpoint. This assay endpoint, BSK_4H_SRB, was analyzed with bidirectional fitting relative to DMSO as the negative control and baseline of activity. Using a type of viability reporter, gain or loss-of-signal activity can be used to understand changes in the signaling. Furthermore, this assay endpoint can be referred to as a primary readout, because this assay has produced multiple assay endpoints where this one serves a signaling function. To generalize the intended target to other relatable targets, this assay endpoint is annotated to the cell morphology intended target family, where the subfamily is cell conformation.
The levels of cell surface (or secreted, indicated by the prefix "s") biomarker endpoints were measured by ELISA. Overt cytotoxicity to cells in confluent adherent cultures (all systems other than the BT system) was assessed by measuring total protein levels using sulforhodamine B (SRB) staining in parallel cultures at the time of biomarker measurements, indicated as SRB endpoints. For proliferation assays for adherent cell types, individual cell types are cultured at sub-confluence and relative cell numbers quantified by SRB staining at time points optimized for each system (48 h: 3C and CASM3C systems; 72 h: BT and HDF3CGF systems; 96 h: SAg system). SRB was performed by staining cells with 0.1% SRB after fixation with 10% TCA and reading wells at 560 nm.Viability and proliferation of PBMC (T cells) was quantified by Alamar Blue reduction for the SAg and BT systems. For PBMC viability (referred to as PBMC Cytotoxicity within the assay endpoint names), cells were plated (75,000/well in a 96-well plate) and then chemical samples added for 1 h before addition of activators, SEB and TSST-1 (20 ng/mL final concentration each). Cells were incubated for 90 h. Then, Alamar Blue (20 uL/well) (Invitrogen, Cat DAL1100) was added for 6 h, and the plates were read with a fluorescence microplate reader at 546/580 nm (excitation/emission). For PBMC proliferation, cells were plated and activated as above but incubated for only 16 h prior to addition of Alamar Blue. Plates were read after 6 h.
As usually defined, the AC50 is the concentration at which the activity in the assay is half-maximal. For the compound `CC[C@H](C)C(=O)O[C@H]1C[C@@H](C)C=C2C=C[C@H](C)[C@H](CC[C@@H]3C[C@@H](O)CC(=O)O3)[C@H]21`, the AC50 was 19.9 µM (active). Turning to `CC(C)c1cccc(C(C)C)c1N1C(=O)c2ccc(O)cc2C1=O`, the AC50 is 12.8 µM (active). For the compound `CC(C)CC(C)(O)C#CC(C)(O)CC(C)C` (stereo not given), the outcome was inactive. With `COc1ccc(/C=C/S(=O)(=O)NC(=O)c2ccc(C)cc2Cl)cc1`, the result was inactive. Consider `COCCOCCOCCOC`, for which the result was inactive. For `O=C1OC(=O)C2C3C=CC(C3)C12` (stereo not given), the outcome was inactive.

Take `CC1=CC(=O)CC(C)(C)C1`: the outcome was inactive. In the case of `COC(=O)c1c(Cl)c(Cl)c(C(=O)OC)c(Cl)c1Cl`, the result was inactive. For the compound `COc1ccc(-n2nc(C(F)F)cc2-c2ccc(S(C)=O)cc2)cc1` (stereo not given), the outcome was inactive.

As to `O=C(O)c1cccc(Oc2ccccc2)c1`, the result was inactive. As to `COC(=O)c1ccccc1O`, the outcome was inactive. For the compound `O=C(O)c1cccc(N(Cc2cccnc2)c2ccc(OC(F)F)c(OC(F)F)c2)c1`, the outcome was inactive. As for `C=CCCCCCCCCC(=O)O`, the result was inactive. `CC(C)CCO`: the result was inactive. With `CC(O)CN(CCN(CC(C)O)CC(C)O)CC(C)O` (stereo not given), the result was inactive.

On to `CCCCCCCCO`, for which the result was inactive. As for `On1ccccc1=S`, the AC50 was 14.8 µM (active).

`CCOCCOCCOCCO`: the outcome was inactive.

Consider `Oc1ccc2c(c1)-c1ccccc1C2`, for which the AC50 is 10.2 µM (active). In the case of `O=C(OC[C@H]1O[C@@H](OC(=O)c2cc(O)c(O)c(OC(=O)c3cc(O)c(O)c(O)c3)c2)[C@H](OC(=O)c2cc(O)c(O)c(OC(=O)c3cc(O)c(O)c(O)c3)c2)[C@@H](OC(=O)c2cc(O)c(O)c(OC(=O)c3cc(O)c(O)c(O)c3)c2)[C@@H]1OC(=O)c1cc(O)c(O)c(OC(=O)c2cc(O)c(O)c(O)c2)c1)c1cc(O)c(O)c(OC(=O)c2cc(O)c(O)c(O)c2)c1`, the result was inactive. As to `Cc1ccc(S(=O)(=O)O)cc1C`, the outcome was inactive. The same measure, in the same setting: the same measure for `C[C@](N)(Cc1ccc(O)c(O)c1)C(=O)O`: “inactive”. With `CCOC(=O)COc1ccc2c(c1)CC(NCC(O)c1cccc(Cl)c1)CC2` (stereo not given), the half-maximal activity concentration (AC50) is 28.1 µM (active). Take `COC(=O)CC(=O)OC`: the outcome was inactive. In the case of `Cc1ccc(O)cc1`, the result was inactive. `CCN(C(=O)c1cc(C)cc(OC[C@H](C)Nc2ccncc2)c1)C(C)C`: the outcome was inactive. In the case of `CC[C@H]1CC[C@H](NCc2cc3c(cc2OC)[C@H]2C[C@H]2C(=O)N3C)[C@H](c2ccccc2)N1`, the outcome was inactive. As for `O=C(NS(=O)(=O)/C=C/c1ccccc1)c1ccc(F)cc1Cl`, the outcome was inactive. Turning to `O=P(OC(CCl)CCl)(OC(CCl)CCl)OC(CCl)CCl`, the outcome was inactive. Still for that read-out and setting: the same measure for `CC(C)(O)c1coc(S(=O)(=O)NC(=O)Nc2c3c(cc4c2CCC4)CCC3)c1`: “inactive”.

On to `CCCCCCc1ccc(O)cc1O`, for which the AC50 was 32.5 µM (active). In the case of `O=C(O)c1cc(N=Nc2ccc(S(=O)(=O)Nc3ccccn3)cc2)ccc1O`, the outcome was inactive.

Turning to `CC/C(=C\C(=N/O)C(N)=O)C(C)[N+](=O)[O-]` (stereo not given), the outcome was inactive. For `CC(=O)OC[C@H]1O[C@@](COC(C)=O)(O[C@H]2O[C@H](COC(C)=O)[C@@H](OC(C)=O)[C@H](OC(C)=O)[C@H]2OC(C)=O)[C@@H](OC(C)=O)[C@@H]1OC(C)=O`, the outcome was inactive. As for `COCCOc1cc2cc(C(=O)NC3CCN(C(C)C)CC3)n(CC(=O)Nc3ccc(Cl)cn3)c2cn1`, the result was inactive.

For the compound `CC(C)=CCCC(C)CCO` (stereo not given), the outcome was inactive. For the compound `Cn1c(=O)cc(Oc2ccc(F)cc2F)c2cnc(NCC(C)(C)O)nc21`, the result was inactive. Regarding `CC(=O)c1ccc2c(c1)[C@H](NC(=O)c1ccc(F)cc1)[C@@H](O)C(C)(C)O2`, the outcome was inactive.

As for `CCCCC(CC)COC(=O)c1ccc(C(=O)OCC(CC)CCCC)cc1` (stereo not given), the result was inactive. With `CCC(C)(C)C(=O)O[C@H]1C[C@@H](C)C=C2C=C[C@H](C)[C@H](CC[C@@H]3C[C@@H](O)CC(=O)O3)[C@H]21`, the AC50 is 10.1 µM (active).
